# In the supplement of paper PMC11732987, “Enantioselective OTUD7B fragment discovery through chemoproteomics screening and high-throughput optimisation” (Communications Chemistry, 2025):
# Values without a mark were called inactive.
# Tests used:
# Experiment in all cases: log2 ratio of Biotin-Ahx-Ub-VS probe labelling (fragment/DMSO); higher = less target engagement (more negative = stronger competition), active = hit call of the paper (q ≤ 0.05, log2 ratio ≤ -1)
# Conditions in all cases: compound concentration: 200 uM; treatment time: 3 h
# OTUD6B = molecular target: T1, OTUD6B (UniProt Q8N6M0)
# T1 sequence (whole entry): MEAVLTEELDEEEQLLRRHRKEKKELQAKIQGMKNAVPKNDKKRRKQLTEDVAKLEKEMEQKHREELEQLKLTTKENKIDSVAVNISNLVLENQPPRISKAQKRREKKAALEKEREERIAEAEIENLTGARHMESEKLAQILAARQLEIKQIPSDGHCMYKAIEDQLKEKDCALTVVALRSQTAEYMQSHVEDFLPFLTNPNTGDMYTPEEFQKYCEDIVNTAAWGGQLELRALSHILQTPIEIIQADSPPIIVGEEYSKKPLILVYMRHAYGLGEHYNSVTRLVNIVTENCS
# Method in brief: (§1)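 Average log2 ratios of fragment over vehicle were obtained by unpaired t-test from global-median-normalised Spectronaut label-free quantities. Proteins with ≥2 unique peptides were included. HEK293T lysate (495 µg per sample) was treated in triplicate with fragment at 200 µM or vehicle for 3 h, then with Biotin-Ahx-Ub-VS at 0.5 µM final for 1 h, and labelled DUBs were NeutrAvidin-enriched and run by diaPASEF LC-MS/MS.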
# OTUD7B = molecular target: T2, OTUD7B (UniProt Q6GQQ9)
# T2 sequence (whole entry): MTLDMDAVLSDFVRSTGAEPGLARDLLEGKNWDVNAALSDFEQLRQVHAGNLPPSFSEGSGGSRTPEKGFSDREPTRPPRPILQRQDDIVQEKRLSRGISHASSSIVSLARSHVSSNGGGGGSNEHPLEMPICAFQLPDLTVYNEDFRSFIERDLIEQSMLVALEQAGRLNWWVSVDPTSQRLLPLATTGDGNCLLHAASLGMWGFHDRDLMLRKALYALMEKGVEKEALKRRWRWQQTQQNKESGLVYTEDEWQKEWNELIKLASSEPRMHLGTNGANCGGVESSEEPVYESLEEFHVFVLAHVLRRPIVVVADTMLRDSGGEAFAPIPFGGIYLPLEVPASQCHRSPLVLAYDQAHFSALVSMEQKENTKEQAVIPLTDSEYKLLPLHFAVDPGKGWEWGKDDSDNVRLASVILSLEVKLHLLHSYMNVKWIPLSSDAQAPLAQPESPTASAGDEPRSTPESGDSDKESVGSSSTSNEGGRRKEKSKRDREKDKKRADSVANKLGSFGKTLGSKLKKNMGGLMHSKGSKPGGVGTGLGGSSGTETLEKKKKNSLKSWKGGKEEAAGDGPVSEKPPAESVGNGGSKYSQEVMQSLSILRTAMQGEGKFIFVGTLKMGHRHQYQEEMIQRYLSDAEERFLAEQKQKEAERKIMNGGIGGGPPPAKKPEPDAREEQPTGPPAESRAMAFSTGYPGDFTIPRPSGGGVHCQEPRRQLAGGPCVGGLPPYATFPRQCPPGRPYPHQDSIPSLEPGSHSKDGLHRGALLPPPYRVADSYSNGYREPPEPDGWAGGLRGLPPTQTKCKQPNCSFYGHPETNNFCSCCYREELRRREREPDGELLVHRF
# Method in brief: as §1
# PRPF8 = PRPF8 (UniProt Q6P2Q9)
# Method in brief: as §1
# PSMD7 = molecular target: T3, PSMD7 (UniProt P51665)
# T3 sequence (whole entry): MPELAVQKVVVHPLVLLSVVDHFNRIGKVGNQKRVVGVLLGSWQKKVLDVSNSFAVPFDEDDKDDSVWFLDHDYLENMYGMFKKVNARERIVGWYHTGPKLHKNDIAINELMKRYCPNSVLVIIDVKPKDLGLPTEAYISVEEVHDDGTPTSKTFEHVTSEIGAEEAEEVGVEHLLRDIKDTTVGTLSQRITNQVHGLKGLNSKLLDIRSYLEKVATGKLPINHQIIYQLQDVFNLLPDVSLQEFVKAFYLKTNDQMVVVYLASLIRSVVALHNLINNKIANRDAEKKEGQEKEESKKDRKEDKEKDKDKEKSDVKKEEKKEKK
# Method in brief: as §1
# UCHL1 = UCHL1 (UniProt P09936)
# Method in brief: as §1
# UCHL3 = molecular target: T4, UCHL3 (UniProt P15374)
# T4 sequence (whole entry): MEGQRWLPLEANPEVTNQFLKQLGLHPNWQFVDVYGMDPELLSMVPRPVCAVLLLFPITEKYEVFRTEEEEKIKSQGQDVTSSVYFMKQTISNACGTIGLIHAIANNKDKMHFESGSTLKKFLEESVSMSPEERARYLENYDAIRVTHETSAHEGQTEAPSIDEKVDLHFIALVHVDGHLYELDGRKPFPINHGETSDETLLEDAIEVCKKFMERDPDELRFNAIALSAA
# Method in brief: as §1
# UCHL5 = molecular target: T5, UCHL5 (UniProt Q9Y5K5)
# T5 sequence (whole entry): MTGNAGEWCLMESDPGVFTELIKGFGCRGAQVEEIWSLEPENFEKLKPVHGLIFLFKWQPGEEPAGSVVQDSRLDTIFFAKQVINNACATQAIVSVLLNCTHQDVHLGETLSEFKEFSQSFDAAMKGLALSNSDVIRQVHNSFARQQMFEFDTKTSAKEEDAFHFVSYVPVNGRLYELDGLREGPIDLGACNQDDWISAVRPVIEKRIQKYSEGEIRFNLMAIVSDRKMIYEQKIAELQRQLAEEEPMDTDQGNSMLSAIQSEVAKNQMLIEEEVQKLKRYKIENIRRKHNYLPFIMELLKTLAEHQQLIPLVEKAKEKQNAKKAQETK
# Method in brief: as §1
# USP10 = USP10 (UniProt Q14694)
# Method in brief: as §1
# USP15 = molecular target: T6, USP15 (UniProt Q9Y4E8)
# T6 sequence (whole entry): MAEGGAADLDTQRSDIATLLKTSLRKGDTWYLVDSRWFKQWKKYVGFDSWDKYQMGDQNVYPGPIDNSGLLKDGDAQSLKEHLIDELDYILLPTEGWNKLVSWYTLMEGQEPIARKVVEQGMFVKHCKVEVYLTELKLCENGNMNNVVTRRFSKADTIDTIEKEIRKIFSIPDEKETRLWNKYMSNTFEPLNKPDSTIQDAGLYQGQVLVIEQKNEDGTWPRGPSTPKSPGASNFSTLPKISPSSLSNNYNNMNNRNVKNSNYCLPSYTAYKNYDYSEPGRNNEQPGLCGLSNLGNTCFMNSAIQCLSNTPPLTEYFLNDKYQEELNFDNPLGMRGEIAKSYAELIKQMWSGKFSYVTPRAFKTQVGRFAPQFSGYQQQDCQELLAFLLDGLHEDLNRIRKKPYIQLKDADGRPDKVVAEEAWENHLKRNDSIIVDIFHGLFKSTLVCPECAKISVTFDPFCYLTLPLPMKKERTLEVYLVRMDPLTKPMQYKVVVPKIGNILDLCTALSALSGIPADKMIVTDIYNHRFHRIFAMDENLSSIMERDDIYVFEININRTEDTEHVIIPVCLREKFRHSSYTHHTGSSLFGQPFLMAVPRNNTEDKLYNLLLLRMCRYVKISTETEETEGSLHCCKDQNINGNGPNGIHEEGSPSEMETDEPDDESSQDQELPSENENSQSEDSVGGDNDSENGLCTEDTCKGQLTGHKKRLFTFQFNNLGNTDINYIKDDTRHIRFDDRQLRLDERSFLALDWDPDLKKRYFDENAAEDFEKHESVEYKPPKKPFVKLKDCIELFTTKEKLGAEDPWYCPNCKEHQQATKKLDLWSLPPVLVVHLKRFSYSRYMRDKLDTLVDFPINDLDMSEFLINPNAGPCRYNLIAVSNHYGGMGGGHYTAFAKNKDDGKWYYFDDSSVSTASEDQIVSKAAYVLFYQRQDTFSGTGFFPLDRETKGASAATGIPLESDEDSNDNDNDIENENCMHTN
# Method in brief: as §1
# USP16 = USP16 (UniProt Q9Y5T5)
# Method in brief: as §1
# Chain of USP10 (Q14694 whole entry): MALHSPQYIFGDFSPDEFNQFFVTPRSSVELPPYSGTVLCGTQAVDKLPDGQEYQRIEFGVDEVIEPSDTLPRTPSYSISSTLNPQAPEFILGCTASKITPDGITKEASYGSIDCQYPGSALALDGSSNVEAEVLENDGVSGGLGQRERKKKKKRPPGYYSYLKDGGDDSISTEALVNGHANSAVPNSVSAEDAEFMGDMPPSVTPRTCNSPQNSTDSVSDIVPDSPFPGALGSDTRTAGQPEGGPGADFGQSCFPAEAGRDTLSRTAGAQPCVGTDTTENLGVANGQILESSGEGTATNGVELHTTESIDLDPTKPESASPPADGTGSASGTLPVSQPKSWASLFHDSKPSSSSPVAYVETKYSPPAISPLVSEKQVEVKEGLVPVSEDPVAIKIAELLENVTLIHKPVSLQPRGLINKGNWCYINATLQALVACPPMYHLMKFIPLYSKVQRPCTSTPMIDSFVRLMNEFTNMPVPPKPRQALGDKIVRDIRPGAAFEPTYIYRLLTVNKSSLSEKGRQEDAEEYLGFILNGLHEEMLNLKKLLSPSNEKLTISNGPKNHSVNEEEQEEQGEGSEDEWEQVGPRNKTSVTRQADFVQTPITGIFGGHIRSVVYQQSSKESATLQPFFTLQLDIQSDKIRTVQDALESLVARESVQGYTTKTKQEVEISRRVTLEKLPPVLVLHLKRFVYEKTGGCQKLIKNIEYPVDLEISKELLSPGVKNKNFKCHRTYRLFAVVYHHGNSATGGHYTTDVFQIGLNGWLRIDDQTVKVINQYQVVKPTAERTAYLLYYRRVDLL
# Chain of UCHL1 (P09936 whole entry, looked up): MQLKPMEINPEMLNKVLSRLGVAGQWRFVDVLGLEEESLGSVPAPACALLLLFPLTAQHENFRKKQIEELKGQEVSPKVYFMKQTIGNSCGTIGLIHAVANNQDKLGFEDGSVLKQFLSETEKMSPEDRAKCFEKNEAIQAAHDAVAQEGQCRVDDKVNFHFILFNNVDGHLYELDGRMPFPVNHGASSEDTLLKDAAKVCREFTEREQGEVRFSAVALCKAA
# Chain of USP16 (Q9Y5T5 whole entry, looked up): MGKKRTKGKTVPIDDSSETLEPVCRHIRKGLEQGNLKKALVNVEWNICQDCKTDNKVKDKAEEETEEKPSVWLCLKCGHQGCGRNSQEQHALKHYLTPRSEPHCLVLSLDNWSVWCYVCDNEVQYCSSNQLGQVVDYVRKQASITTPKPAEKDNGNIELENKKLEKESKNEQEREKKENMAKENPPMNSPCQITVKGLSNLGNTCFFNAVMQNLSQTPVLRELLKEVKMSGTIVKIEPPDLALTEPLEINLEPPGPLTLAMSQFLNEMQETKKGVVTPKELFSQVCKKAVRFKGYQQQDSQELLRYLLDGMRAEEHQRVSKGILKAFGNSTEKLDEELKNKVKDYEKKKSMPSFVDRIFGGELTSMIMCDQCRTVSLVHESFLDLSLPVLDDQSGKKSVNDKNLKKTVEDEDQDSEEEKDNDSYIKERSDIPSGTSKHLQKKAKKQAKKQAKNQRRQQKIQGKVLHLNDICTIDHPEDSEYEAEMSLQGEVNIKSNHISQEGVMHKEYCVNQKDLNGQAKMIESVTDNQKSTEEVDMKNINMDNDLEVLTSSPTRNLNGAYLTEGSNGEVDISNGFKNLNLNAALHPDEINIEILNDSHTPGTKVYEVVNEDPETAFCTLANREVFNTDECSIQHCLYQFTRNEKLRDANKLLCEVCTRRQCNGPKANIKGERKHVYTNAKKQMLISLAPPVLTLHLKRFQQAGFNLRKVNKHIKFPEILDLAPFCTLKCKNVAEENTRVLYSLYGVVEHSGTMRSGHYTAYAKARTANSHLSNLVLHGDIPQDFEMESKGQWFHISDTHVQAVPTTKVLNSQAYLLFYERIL
smiles,measurement,setting,value
CNC(=O)C1(NC(=O)CCl)CCCCC1,log2 ratio of Biotin-Ahx-Ub-VS probe labelling,OTUD6B,-0.206
same,log2 ratio of Biotin-Ahx-Ub-VS probe labelling,OTUD7B,-0.687
same,log2 ratio of Biotin-Ahx-Ub-VS probe labelling,PRPF8,-0.213
same,log2 ratio of Biotin-Ahx-Ub-VS probe labelling,PSMD7,-0.128
same,log2 ratio of Biotin-Ahx-Ub-VS probe labelling,UCHL1,-1.81 (active)
same,log2 ratio of Biotin-Ahx-Ub-VS probe labelling,UCHL3,0.248
same,log2 ratio of Biotin-Ahx-Ub-VS probe labelling,UCHL5,-0.358
same,log2 ratio of Biotin-Ahx-Ub-VS probe labelling,USP10,-0.0869
same,log2 ratio of Biotin-Ahx-Ub-VS probe labelling,USP15,0.0503
same,log2 ratio of Biotin-Ahx-Ub-VS probe labelling,USP16,0.154
